Inconclusive results are not listed. Entries that show only a call come without a potency. Active and inactive are the calls of the source. Unless noted, the call rests on the fitted dose curve; in most records, active means well fitted curve in the direction sought with a large enough effect; inconclusive means small, poorly fitted or top-dose-only effect, or another doubt; inactive means no such curve, though single readings can be large; an effect the other way counts as inactive or inconclusive.
Columns and labels:
[1] = target: Cytochrome P450 3A4 (Homo sapiens) (UniProt P08684); experiment: qHTS Assay for Inhibitors and Substrates of Cytochrome P450 3A4 (AID 884); further: nearly all actives have a fitted effect of over 50% in size
How it was run: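 20 nM human CYP3A4 with 25 uM Luciferin-PPXE (at KM) in 200 mM KPO4, preincubated 10 min with compound; NADPH regeneration started a 60 min RT reaction. Luciferin detected by luminescence, normalized to 57 uM ketoconazole as full inhibition.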

[2] = Confirmation and Secondary Assay for Modulators of Hemoglobin Beta Chain Splicing at IVS2 654 locus (AID 910);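 further: HeLa cells stably carrying EGFP split by mutant beta-globin IVS2-654 intron; per-well total GFP intensity by laser scanning cytometry after 2-day treatment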
How it was run: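 Readout: per-well total peak green fluorescence (488 nm ex, 500–520 nm em) from objects 5–250 µm, reflecting correct splicing of an EGFP-654 reporter. Compounds were applied for 2 days at 37 °C to overnight-plated HeLa EGFP-654 cells; controls were DMSO and 500 nM IVS2-654 PNA.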

[3] = Confirmation and Secondary Assay for Modulators of Hemoglobin Beta Chain Splicing at IVS2 705 locus (AID 930);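 further: HeLa cells stably expressing the EGFP-705 splicing reporter; GFP fluorescence per well restored by corrected splicing of the IVS2-705 intron in EGFP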
How it was run: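 First, HeLa EGFP-705 cells are seeded at 500/well in Optimem with 2% FCS and left overnight. Next, compound or DMSO is added for 2 days. Finally wells are laser-scanned and total peak GFP intensity scored.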

[4] = qHTS Assay for Lipid Storage Modulators (AID 1519; calls by dose curve); settings: Drosophila S3 cells, BODIPY lipid droplet/cell ratio, laser cytometry, cells loaded with oleic acid; for activity change, negative = inhibition: at 57.5 µM (top of the series)
How it was run: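 Cells seeded at 5,000 per well were treated with compounds over a concentration series and loaded with oleic acid (400 uM, as added). Lipid droplet fluorescence (488 nm excitation, 500-530 nm channel) was read by laser-scanning cytometry and normalized to 20 uM Triacsin C.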

[5] = measured here: cell count channel max response
[6] = measured here: lipid channel max response

Chain of Cytochrome P450 3A4 (Homo sapiens) (P08684 whole entry, looked up): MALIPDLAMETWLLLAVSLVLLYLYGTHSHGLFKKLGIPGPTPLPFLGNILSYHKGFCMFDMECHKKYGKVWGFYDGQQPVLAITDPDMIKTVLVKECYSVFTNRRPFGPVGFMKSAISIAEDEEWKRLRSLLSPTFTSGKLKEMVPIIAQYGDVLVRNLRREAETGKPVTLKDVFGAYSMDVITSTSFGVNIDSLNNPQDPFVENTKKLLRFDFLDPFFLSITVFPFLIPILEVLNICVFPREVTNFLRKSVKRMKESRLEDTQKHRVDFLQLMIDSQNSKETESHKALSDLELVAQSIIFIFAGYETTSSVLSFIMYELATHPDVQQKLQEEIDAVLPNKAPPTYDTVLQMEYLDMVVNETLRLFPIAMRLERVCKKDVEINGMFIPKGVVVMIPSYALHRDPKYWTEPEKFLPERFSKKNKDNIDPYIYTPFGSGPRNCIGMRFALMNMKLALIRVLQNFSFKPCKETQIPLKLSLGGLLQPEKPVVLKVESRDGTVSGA

Q: Which Potency [1] does the source give for `CNC(=O)Oc1cccc2c1OC(C)(C)C2` here?
A: Its Potency is “inactive”.

Q: What about the Potency [2] of the same molecule?
A: Its Potency is “inactive”.

Q: What about the Potency [3] of the same molecule?
A: Its Potency is “inactive”.

Q: And the activity change, negative = inhibition [4]?
A: Its activity change, negative = inhibition is 4.9% (inactive).

Q: And the max response [4, 5]?
A: The max response was 5.85%.

Q: What about the max response [4, 6] of the same molecule?
A: The max response was 6.59%.

Q: Which results are given for `CC1CC2CC(=O)C3CCCN4CCCC2[C@]34C1` (some centres not stated)?
A: Potency [1]: inactive; Potency [2]: inactive; Potency [3]: inactive; activity change, negative = inhibition [4]: 3.72% (inactive); max response [4, 5]: 9.37%; max response [4, 6]: 11.3%
